The campaign covered roughly 69,000 compounds. About 8,600 (12%) showed an effect of 50% or more. The entries come from a sample that favours strong results as a whole.

The test system of this assay is Plasmodium berghei. In words: Screen against P. berghei liver stage (PbLuc), transformed with Luciferase, at 10uM. Type of assay: functional, HepG2. The following applies: tested at 10 uM.
Turning to `CC(=O)N1CCN(c2ncnc3cc4c(cc23)OCCO4)CC1`, the INHIBITION amounted to 36.6%. In the case of `Cc1nn(C)c(C)c1C1CCCN1CC(=O)N(C)c1nccs1` (stereo not drawn) it was 5.91%.

As to `CSCc1cccc(S(=O)(=O)NCCO)c1`, the INHIBITION amounted to 0.266%. Regarding `CC1CN(Cc2cccc(CNC3CCCC3)c2)CCO1` (stereo not drawn), the INHIBITION is recorded as 37.4%. For `CN(C)c1nccc(N2CCO[C@H]3CN(Cc4ccco4)C[C@H]32)n1` the value was -23.4%; for `Cc1ncc(CN(C)C(=O)Nc2cccc(CN3CCOC3=O)c2)s1`, 52.8%. For `Cn1cc(CN2CC[C@@H]3[C@H]2CCC(=O)N3c2ccccc2)cn1` the value was -46.8%.

`c1cnc2[nH]nc(C3CCN(Cc4ccsc4)CC3)c2c1`: the INHIBITION is reported as 22%.

In the case of `Cn1cc(C2COC3(CCN(C(=O)c4ccccn4)CC3)C2)cn1` (stereo not drawn), the INHIBITION was determined as 42.7%. For the compound `COc1ccc(C[C@H]2CN(c3cc(OC)ncn3)CC[C@H]2OC)cc1`, the INHIBITION is recorded as 74.8%.

On to `Fc1cccc(C(NCc2ncc[nH]2)c2ccccn2)c1` (stereo not drawn), for which the INHIBITION worked out at -13.2%. Turning to `Cc1ccc(N2CC[C@@H]3[C@@H]2CCN3C(=O)Cc2ccsc2)nn1`, the INHIBITION was 55.7%. For `CC(Cc1ccco1)NC(=O)Nc1ccc(N2CCCC2)nc1` (stereo not drawn) the value was 21.425%. In the case of `COCCc1noc(CNC2CCCC(C)(C)C2)n1` (stereo not drawn) it was 20.2%; in that of `Cc1ccccc1C(CNc1ncnc2c1CCNC2)N(C)C` (stereo not drawn), -2.98%; in that of `CCC(=O)c1cccc(S(=O)(=O)NC(C)C#N)c1` (stereo not drawn), 54.4%. In the case of `Cc1cccc(NC(=O)c2cnc(C3CCCNC3)cn2)n1` (stereo not drawn) it was 10.4%; in that of `Fc1cccc(-c2nnn3c2COC(CNCc2cccs2)C3)c1` (stereo not drawn), 1.9%.

As to `COc1ccc(C(C)CCNC2CCN(c3ccccn3)CC2)cc1` (stereo not drawn), the INHIBITION came to 53.4%.

On to `CCC(O)CN(CC(=O)Nc1cc(C)no1)c1ccccc1` (stereo not drawn), for which the INHIBITION was 16.8%.

In the case of `Cn1cc(C2CCCN2C(=O)c2ccc(OCC3CC3)nc2)cn1` (stereo not drawn), the INHIBITION is reported as -27%. As for `CNC(=O)CCc1cc(C)nc(C2CCN(CC(=O)N(C)C)CC2)c1`, the INHIBITION was found to be 23.3%. For `O=C(NCCc1coc(-c2ccc(F)cc2)n1)NCC1CCOC1` (stereo not drawn) the value was 13.8%; for `Cc1ccsc1CN(Cc1ccccn1)CC(O)CO` (stereo not drawn), 19.7%. On to `O=C(CC1CC1)N1Cc2nccn2CC(COc2cccnc2)C1` (stereo not drawn), for which the INHIBITION was 13.5%. For `CCCN1CCCC2(CCN(c3nc(C)nc4ccsc34)C2)C1=O` (stereo not drawn) the value was 76.5%; for `COc1ccccc1C(O)CNC(=O)Nc1cccnc1OC` (stereo not drawn), -13.5%. Regarding `COc1ccc2c(c1)OC1(CCN(Cc3ccccc3C)CC1)CC2=O`, the INHIBITION is recorded as 5.56%. For `CN(CCn1cccn1)C1CCCN(Cc2noc(C3CC3)n2)C1` (stereo not drawn) the value was 39.7%; for `CCN(CC)S(=O)(=O)c1ccc2c(c1)N(Cc1ccccn1)C(=O)CS2`, 13.1%.

Consider `Cn1cc(-c2cc(C(=O)N3CCOCC3)c3ccc(F)cc3n2)cn1`, for which the INHIBITION was -27.5%. As for `Cc1cc(C)n(-c2ccc(N3CCC4(CC3)OCCO4)nc2)n1`, the INHIBITION turned out to be -125%. For the compound `CC(=O)Nc1ccc(OCc2noc(C(=O)N3CCCCC3)n2)cc1`, the INHIBITION is 17.1%.

As to `CC(O)CN1CCN(C(=O)c2ccc(Br)o2)CC1` (stereo not drawn), the INHIBITION is listed as 16.2%.

Turning to `Cc1ccc2cc(C3(O)CCN(C(=O)CN4CCCC4)CC3)ccc2n1`, the INHIBITION is recorded as -9.67%.

As to `O[C@H]1CN(Cc2cccc(C(F)(F)F)c2)CC[C@@]12CCCO2`, the INHIBITION is recorded as 37.6%. In the case of `CC(C)c1nc(C2CCCN2Cc2cc(=O)n(C)c(=O)n2C)no1` (stereo not drawn) it was 33.8%; in that of `CO[C@@H]1CC[C@H]2[C@H]1OCCN2Cc1ccc(F)cc1`, 25.3%. For `COCCO[C@H]1CCN(Cc2ccsc2)[C@H]1Cc1cccnc1` the value was -67.6%; for `Cc1cncc(C2CCCN(Cc3ccncc3)C2)n1` (stereo not drawn), 60.4%; for `CC(c1nc(-c2cccnc2)no1)N(C)CCCOc1ccccc1` (stereo not drawn), 18.5%. For `COc1cc(NC(=O)C2CC(=O)N(c3cccc(Br)c3)C2)ncn1` (stereo not drawn) the value was 63.8%; for `Cc1cncc(C2CCN(C(=O)c3ccc(-n4cccn4)nc3)CC2)n1`, -35.5%. Take `COc1ccc(CN2C[C@@H]3CN(Cc4ccncc4)C[C@@H]3C2=O)cc1`: the INHIBITION worked out at -2.35%. Turning to `COCCNC(=O)c1cc(-n2cccc2)ccc1Cl`, the INHIBITION is 22.2%. Consider `Fc1cnccc1CN1CCCC2(CCN(c3ncccn3)CC2)C1`, for which the INHIBITION worked out at 30.3%. For `CCC(=O)N1CCN(C)C(=O)C(Cc2ccccc2-c2cccs2)C1` (stereo not drawn) the value was 22%. For `COC[C@]1(O)CCN(C(=O)c2cccc(CN(C)C)c2)CC1(C)C` the value was 54.7%; for `Cc1nn(C)c(C)c1C1CCCN1CC(=O)NCc1ccco1` (stereo not drawn), 7.12%; for `CCS(=O)(=O)NC1CCCN(c2ccc(F)cc2C)C1=O` (stereo not drawn), 5.29%.

For `COc1cc(N2CC[C@@H]3O[C@@H](c4ccncn4)C[C@H]3C2)ncn1`, the INHIBITION came to 73.2%.

As for `COc1ccccc1OCCCn1c(C)c(C)oc1=O`, the INHIBITION is recorded as -10.2%.

As to `CCCn1cc(-c2cc(-c3c[nH]cn3)c(C#N)c(N)n2)c(C)n1`, the INHIBITION came to -8.47%. Turning to `Cc1ccccc1-n1cc(CNc2ncnc3c2CCNCC3)cn1`, the INHIBITION is recorded as -20.7%. In the case of `Cc1nnc(CN2CCC(c3nc4cc(Cl)ccc4o3)CC2)n1C` it was -0.275%; in that of `Cc1ccc(N2CCCC3(COCCN(c4nccs4)C3)C2)nn1` (stereo not drawn), -8.19%; in that of `O=C(C1CCCCC1)N1CCN(Cc2nc(-c3ccco3)no2)CC1`, 23.7%. In the case of `CN(C)[C@@H]1CCN(c2ncc(F)cn2)[C@H]1Cc1ccccc1` it was -101%. On to `O=C(O)c1cn(CC2CCCN(c3nc4ccccc4s3)C2)nn1` (stereo not drawn), for which the INHIBITION is reported as 46.6%. In the case of `CN(C(=O)c1ccco1)c1nc2c(s1)CCCC2` it was -68.6%. `Cc1nccn1CCNC(=O)C1(C)CC(c2ccccc2)=NO1` (stereo not drawn): the INHIBITION is reported as -1.16%. In the case of `Cc1ccc2c(n1)N(CC1CC1)CCN(S(=O)(=O)C1CC1)C2`, the INHIBITION stood at -63.5%. On to `CN(C)C(=O)CO[C@H]1CN(Cc2ccc3c(c2)OCO3)[C@@H]2COC[C@H]12`, for which the INHIBITION is 47.4%.

Take `COCC(NC(=O)c1ccc[nH]1)c1cccc(C(F)(F)F)c1` (stereo not drawn): the INHIBITION stood at 51.3%. As to `CCCn1nc(C(=O)NC2(c3ccc(Cl)cc3)CCCC2)ccc1=O`, the INHIBITION is -51.3%. For `Cc1cnc(C(=O)N2CC[C@H]3[C@@H]2CCC(=O)N3c2cccnc2)cn1` the value was 40.4%. In the case of `Cc1cnc(CNC(=O)N(Cc2ccccc2)CC(C)(C)O)s1` it was 15.7%; in that of `Cc1cc(NC(=O)C(C)C)n(-c2nc(C)c(C)c(=O)[nH]2)n1`, 93.2%. In the case of `Cc1nc(C)n(C2CCCN(C(=O)c3ccnc(N(C)C)c3)C2)n1` (stereo not drawn), the INHIBITION is given as 14.4%. Take `Fc1ccc(N2CCCN(c3ccc(Cn4ccnc4)cn3)CC2)cc1`: the INHIBITION is listed as 92.8%. For `O=S(=O)(C1CC1)N1CC[C@H]2OCC[C@@]2(COc2ncccc2F)C1` the value was -58.9%. As to `Cn1c2c(ccc1=O)CCN(Cc1ccoc1)CC2`, the INHIBITION turned out to be -93%. As to `O=C(NCCc1cccs1)NCC(O)c1cccc(F)c1` (stereo not drawn), the INHIBITION was -54.4%. For `CC(=O)N1CCC(c2cc3c(ncn3C)c(-c3cnn(C)c3)n2)CC1` the value was 33.4%; for `N#Cc1ccc(S(=O)(=O)NC(=O)c2ccc3c(c2)COC3)cc1`, 6.61%. In the case of `CCOC(=O)CC1CCCCN1C(=O)c1cccc2ccnn12` (stereo not drawn) it was -22.1%.

On to `O=S(=O)(Cc1cccc(Cl)c1)CC(O)Cn1cccn1` (stereo not drawn), for which the INHIBITION stood at 57.5%. On to `Cc1nc(C(C)Nc2ncnc3c2CCNCC3)c(C)s1` (stereo not drawn), for which the INHIBITION worked out at -10.9%. For `CCOc1ccccc1CCn1cc2[nH]cccc-2c1=O`, the INHIBITION is 41.5%. As for `Cc1cccc(CN2CCC3(CCCN(CC(=O)N(C)C)C3)C2)n1` (stereo not drawn), the INHIBITION came out at 51.2%. For `Cc1cccc(CC(=O)N2CCCCC2CN)c1` (stereo not drawn), the INHIBITION is listed as 8.13%. With `O=C(NCC1CCS(=O)(=O)C1)N(Cc1ccncc1)C1CC1` (stereo not drawn), the INHIBITION is given as -1.15%. Turning to `CN(C)c1ccccc1C(=O)N1CCCC(c2ccc(C(=O)O)cc2)C1` (stereo not drawn), the INHIBITION stood at 18.6%. As to `Cc1cc(C(=O)NC2CCN(CC(N)=O)CC2)nn1C(C)(C)C`, the INHIBITION is -1.54%. As to `CCOc1cc(CN(C)CCC(=O)OC)ccc1OC(F)F`, the INHIBITION is reported as 54.5%. In the case of `NC(=O)N1CCC(C(=O)NCc2nncn2-c2ccccc2)CC1` it was 38.5%; in that of `Cc1c(C(=O)NC(C)C(C)C)nnn1-c1cccc2c1CCN(C)C2` (stereo not drawn), 11.8%. Take `Cn1ccc(C(=O)NC2CCC23CCN(Cc2cccnc2)CC3)c1` (stereo not drawn): the INHIBITION was determined as 23.5%. For `N#Cc1ccc(NCC(=O)Nc2ccn(Cc3cccnc3)n2)cc1` the value was 41.4%; for `Cc1cnc(CN2CCC(N(C)Cc3nnc(C)n3C)C2)cn1` (stereo not drawn), 62.3%; for `CC(C)Nc1nc2c(cc1C(=O)NCC1CC1)CCN(CC1CC1)CC2`, 71.4%. With `O=c1[nH]c(NC2CCCC2)nc2nccc(-c3cccs3)c12`, the INHIBITION is reported as 52.2%. For `CC(C)[C@H]1CN(c2cnccn2)C[C@@H]1NC(=O)C1(C#N)CCOCC1` the value was 49.5%. In the case of `CCCc1nc(C(=O)N2CCCn3nc(CCC(=O)O)cc3C2)cs1` it was -9.86%; in that of `CCCC(NC(=O)c1cc(C)ccc1C)c1nnn[nH]1` (stereo not drawn), 16.6%; in that of `CC(C)(C)n1cc(NCc2cscn2)cn1`, 29.4%. For `CCC[C@H]1CN(c2nccc(NCC)n2)C[C@@H]1NS(=O)(=O)N(C)C` the value was 48.7%. With `CC(C)CN(CC(F)(F)F)S(=O)(=O)c1cc(C(N)=O)n(C)c1`, the INHIBITION is given as -36.4%. In the case of `Cc1c(C(=O)N2CCC(C(=O)c3nc4ccccc4s3)CC2)cnn1C` it was 11.025%; in that of `Cn1cnc2c(-c3ccccc3)nc(C3CCNCC3)cc21`, 38.5%. With `c1cnc(N2CCOCC3(CN(Cc4nccs4)CCO3)C2)nc1` (stereo not drawn), the INHIBITION is on record as -34.7%.

Consider `Cc1ccc(C2(CN(C)Cc3sccc3C)CCNCC2)nc1`, for which the INHIBITION was 6.66%.

Consider `CC(=O)N1CCC(Oc2ccc(C#N)cn2)CC1`, for which the INHIBITION turned out to be -43.5%. Consider `CCCOCCCNc1nccc(-c2cn(C)nc2C)n1`, for which the INHIBITION is given as -49.8%. In the case of `CCOc1ccc(C#N)cc1NC(=O)N1CCC(n2cncn2)CC1` it was -31.4%; in that of `CCn1nc(C)c(CN2CCCC(c3ccc(C(=O)O)cc3)C2)c1C` (stereo not drawn), 62.4%; in that of `Cc1ccc2c(c1)C(=O)NCC1(CCN(C(=O)c3scnc3C)CC1)O2`, 15.9%. In the case of `O=C(CO)N1CCC(F)(F)C2(CCN(c3ccccc3)C2)C1` (stereo not drawn) it was 31.4%.

For the origin of these results see ChEMBL document CHEMBL4513216, “Probing the Open Global Health Chemical Diversity Library for Multistage-Active Starting Points for Next-Generation Antimalarials” (ACS Infect Dis, 2020).
